Fam108B counter = Fam108B inhibition, counter-screen for RBBP9 inhibitors | recombinant Fam108B, FP-Rh probe fluorescence polarization | inhibition, % at 9.51 µM | actives 0.33% (n = 300,000) | AID 1947;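 active = inhibition above the screen mean inhibition plus 3 SD, computed separately per campaign, cut at about 18% in these data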;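 also: inhibitors lower polarization as less probe binds the enzyme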
PME-1 inh = PME-1 (human) inhibition; actives 0.53% (n = 320,000); recombinant PME-1, FP-Rh probe fluorescence polarization; inhibition, % at 5.9 µM; AID 2130; Q9Y570;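 active = inhibition above the campaign mean of all compounds plus 3 SD, cut at about 26% in these data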;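 also: competitive labeling of PME-1 active site by serine hydrolase directed probe; 0% = PME-1 with DMSO and 100% = wells lacking PME-1 enzyme; inhibitors block probe labeling so polarization falls and inhibition rises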
Target sequence (Q9Y570 whole entry, looked up): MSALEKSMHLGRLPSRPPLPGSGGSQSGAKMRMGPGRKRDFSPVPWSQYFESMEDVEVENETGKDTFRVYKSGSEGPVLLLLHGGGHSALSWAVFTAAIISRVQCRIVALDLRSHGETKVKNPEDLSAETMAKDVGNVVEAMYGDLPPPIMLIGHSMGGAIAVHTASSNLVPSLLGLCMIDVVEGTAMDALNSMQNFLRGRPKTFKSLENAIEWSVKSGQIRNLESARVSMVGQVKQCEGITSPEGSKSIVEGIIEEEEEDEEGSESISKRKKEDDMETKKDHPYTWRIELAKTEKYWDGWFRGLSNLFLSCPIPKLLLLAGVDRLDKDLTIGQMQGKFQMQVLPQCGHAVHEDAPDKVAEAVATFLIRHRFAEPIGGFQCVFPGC
PAD4 inh = inhibitors of human PAD4. actives 0.41% (n = 330,000). inhibition, % at 6.36 µM. recombinant PAD4, RCA probe fluorescence polarization;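 active = percent inhibition above a cutoff equal to the mean of all tested compounds plus 3 SD, cut at about 15% in these data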;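 also: 0% = PAD4 with RCA probe and DMSO and 100% = probe without PAD4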
GSTO1 inh = blocks human GSTO1 in RBBP9 counter-screen; P78417; recombinant GSTO1, activity-based probe fluorescence polarization; inhibition, % at 5.96 µM; actives 1.1% (n = 300,000); AID 1974;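 active = inhibition above the campaign mean inhibition plus 3 SD, cut at about 35% in these data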;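 also: 0% = GSTO1-1 with DMSO and 100% = wells lacking GSTO1-1 enzyme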
Target sequence (P78417 whole entry, looked up): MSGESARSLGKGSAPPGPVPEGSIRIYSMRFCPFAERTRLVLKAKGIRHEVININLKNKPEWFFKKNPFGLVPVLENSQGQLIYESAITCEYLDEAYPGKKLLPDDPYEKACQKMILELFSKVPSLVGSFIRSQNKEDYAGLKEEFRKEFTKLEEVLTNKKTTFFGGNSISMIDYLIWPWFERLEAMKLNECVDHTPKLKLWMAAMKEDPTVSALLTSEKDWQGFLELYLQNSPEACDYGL
pPAFAH inh = inhibitors of human plasma PAF acetylhydrolase (pPAFAH); Q13093; recombinant pPAFAH, FP-rhodamine probe fluorescence polarization; inhibition, % at 3.39 µM; actives 1.5% (n = 330,000);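 active = inhibition above the mean inhibition across the screen plus 3 SD, cut at about 25% in these data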;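 also: inhibitors block binding of the rhodamine activity-based probe so polarization drops; 0% = enzyme with DMSO and 100% = wells lacking pPAFAH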
* marks the source's active call; other numbers are inactive results; x = no result given. This is a sample that favours compounds with a hit; in the whole collection about 2.3% have one here.

SMILES | Fam108B counter | PME-1 inh | PAD4 inh | GSTO1 inh | pPAFAH inh
CCOC(=O)c1oc2ccccc2c1CSc1nnnn1-c1ccccc1 | 1.4 | 2.5 | -2.6 | 0.2 | 26.1*
CCCC(=O)NC(c1cccs1)c1cc(Cl)c2cccnc2c1O (centres undefined) | 0.5 | -1.1 | -6.8 | -43.1 | 33.0*
Cc1cc([N+](=O)[O-])nn1Cc1ccc(C(=O)N/N=C/c2ccc(F)cc2)cc1 | -6.0 | -7.6 | 0.2 | 4.5 | 1.7
C[C@@H]1CN([C@H](C)CO)C(=O)c2cc(NS(=O)(=O)c3ccc(F)cc3)ccc2O[C@@H]1CN(C)Cc1ccc(Cl)c(Cl)c1 | x | x | -0.1 | x | 29.3*
CCn1ccnc1CNC(=O)CC1C(=O)NCCN1CC(c1ccccc1)c1ccccc1 (centres undefined) | 2.1 | -2.2 | -8.3 | -3.3 | 0.3
O=C(c1cccc(S(=O)(=O)NCc2ccccc2)c1)N1CCN(Cc2ccccc2)CC1 | -5.3 | 7.1 | 2.1 | -2.0 | 27.2*
NNC(=O)c1nn(-c2ccccc2)cc1O | 4.8 | -2.9 | -3.2 | 20.1 | 30.6*
O=C(O)c1cc(N/N=C/C=C/c2ccccc2[N+](=O)[O-])ccc1Cl | 3.2 | 0.8 | -4.3 | 5.4 | 15.2
CCN(CC)c1cc(Cl)c2nonc2c1N | -1.2 | 0.8 | -3.5 | 4.2 | 1.9
CCOc1ccc(/C=N/NC(=O)c2cc(-c3ccco3)nc3ccccc23)cc1 | -10.9 | -14.3 | -5.8 | 2.3 | 1.6
Cc1ccc(NS(=O)(=O)c2ccc3c(c2)NC(=O)CCS3)c(Cl)c1 | -1.8 | 10.6 | -1.1 | 2.4 | 6.2
CCCNC(=O)COC(=O)c1ccccc1OCc1ccc(Cl)cc1 | -0.8 | 10.0 | -0.2 | -5.5 | 8.7
CCN(CC)CCCNC(=O)CSc1nc(C)cc(C)n1 | 1.9 | -2.7 | -1.1 | 4.7 | 2.6
Cn1cccc1/C=N\NC(=O)C1COc2ccc(C(C)(C)C)cc2O1 (centres undefined) | -1.4 | -2.9 | -2.2 | 2.9 | 19.5
CCOC(=O)C1CCN(C(=O)c2cc(S(=O)(=O)N3CCOCC3)c(Cl)cc2Cl)CC1 | 5.7 | -5.1 | -3.0 | 6.0 | 2.4
O=C1C2CCCN2C(=O)N1CCCN1CCN(c2ccc([N+](=O)[O-])cc2)CC1 (centres undefined) | 4.3 | 2.5 | 0.8 | 3.1 | 29.3*
O=C(O[C@@H]1OC2COC(=O)c3cc(O)c(O)c(O)c3-c3c(cc(O)c(O)c3O)C(=O)O[C@@H]([C@H]1O)[C@@H]2O)c1cc(O)c(O)c(O)c1 | 15.9 | -31.9 | 10.2 | 73.4* | 74.7*
O=C(CCCOc1ccccc1)Nc1ccc(Cl)cn1 | 3.0 | 1.9 | -2.1 | -4.1 | 1.2
COc1cc(Cn2c(N)c(C#N)c3nc4ccccc4nc32)cc(OC)c1 | -3.7 | 14.8 | -14.8 | 13.5 | -8.6
CC(=O)Nc1ccc(-c2ccc3nnc(C)n3n2)cc1 | 3.9 | 0.9 | 1.6 | 5.8 | 0.8
CN(C)CC(C)(C)CNS(=O)(=O)CC12CCC(CC1=O)C2(C)C (centres undefined) | -0.1 | -2.2 | -0.1 | 3.3 | 5.8
O=C(CSC(=S)N1CCCC1)Nc1ncc(Cl)cc1Cl | -0.8 | 1.0 | 1.2 | 0.4 | -0.2
CNC(=O)CSc1nc2cc(S(=O)(=O)Nc3ccc(OC)cc3)ccc2o1 | -4.1 | -2.2 | 0.9 | 13.0 | 26.8*
CCCC(=O)NC(c1ccc2c(c1)OCO2)c1cc(Cl)c2cccnc2c1O (centres undefined) | 9.7 | 2.3 | 0.2 | 0.0 | 32.4*
Cc1ccc(S(=O)(=O)N2CCN(Cc3ccccc3)CC2)s1 | x | 2.5 | 0.4 | x | -4.7
SMILES | Fam108B counter | PME-1 inh | PAD4 inh | GSTO1 inh | pPAFAH inh
COc1ccc(NS(=O)(=O)c2cc(NC(=O)c3ccc(C)s3)ccc2N2CCOCC2)cc1 | -20.1 | -25.1 | 0.1 | -26.7 | 27.0*
O=C(Nc1ccc(Cl)c(Cl)c1)NC1CCS(=O)(=O)C1 (centres undefined) | 0.0 | 3.5 | 0.7 | 0.3 | 5.1
Cc1ccc(S(=O)(=O)Nc2ncccn2)cc1 | 2.7 | 0.5 | -0.2 | 1.6 | 0.1
O=C(O)c1cc2cc(Cl)cc(Cl)c2oc1=O | -7.8 | -0.7 | 0.5 | 1.0 | 26.7*
CCC(C)[C@H]1CNCCN1CCc1cccc(F)c1 (some centres undefined) | -0.3 | 0.6 | 0.2 | -1.7 | 2.6
CC1CCCN(Cc2cccc(Oc3ccccc3)c2)C1 (centres undefined) | 1.9 | 0.3 | -3.3 | -1.5 | 0.4
CCOc1cc(/C=C2/SC(=S)N(C)C2=O)ccc1Oc1ccc([N+](=O)[O-])cc1[N+](=O)[O-] | -0.7 | -7.1 | 4.2 | -3.1 | -0.2
CC1(C)CC(NC(=O)c2ccc(Br)o2)CC(C)(C)N1 | 0.0 | 3.5 | -4.9 | -2.2 | -0.1
C[C@H](CO)N1C[C@H](C)[C@H](CN(C)Cc2ccc(-c3ccccc3)cc2)Oc2ccc(NS(=O)(=O)c3ccccc3)cc2CC1=O | x | x | 0.8 | x | 34.0*
Cc1cc(C)c2cc(C(=O)Nc3ccccc3)[nH]c2c1 | -2.5 | -4.5 | -3.4 | -4.1 | 0.2
O=S(=O)(Nc1ccc(Cc2ccncc2)cc1)c1ccc(Cl)c(Cl)c1 | 2.9 | 9.5 | -1.6 | 11.5 | 24.6*
CCCCNC(=O)c1ccc(CS(=O)(=O)Cc2ccccc2F)o1 | -0.2 | -1.6 | -1.4 | 7.5 | 25.2*
CCC1(CC)NC(=O)N(CC(=O)Nc2sc3c(c2C(N)=O)CCC3)C1=O | 0.5 | -2.1 | 1.5 | 7.2 | 28.0*
Cc1cc(-c2nnc(SCC(=O)Nc3nc(-c4ccccc4)cs3)o2)no1 | -1.1 | 10.8 | -5.8 | 23.9 | 30.0*
C=CCn1c(SCC(=O)c2ccc(O)c(O)c2)nnc1-c1cccc(OC)c1 | x | 12.3 | 3.7 | x | 28.4*
ClCC1NCC(c2ccccc2Cl)c2c1[nH]c1ccccc21 (centres undefined) | 1.3 | -4.1 | -26.8 | -12.2 | 1.5
Cc1noc(C)c1NC(=O)N(C)C[C@H]1Oc2ccc(NS(=O)(=O)c3cccs3)cc2C(=O)N([C@H](C)CO)C[C@@H]1C | x | x | -5.1 | x | -4.5
CCOc1cc(CNC(C)(C)CO)cc(Br)c1OCc1ccc(Cl)cc1Cl | 1.4 | 4.3 | -1.5 | 0.6 | 34.0*
CN(C(=O)c1cccnc1)c1nnc(-c2cnccn2)s1 | -1.2 | 4.1 | -1.3 | -1.7 | 4.8
CC(C)NC(=O)c1ccc(COc2ccc(C(C)(C)C)cc2)o1 | 0.0 | -6.8 | 0.8 | -1.1 | 3.5
Cc1c(/C=N\NC(=O)C2COc3ccc(C(C)(C)C)cc3O2)c2ccccc2n1C (centres undefined) | 14.3 | 1.1 | 0.8 | -5.8 | 26.9*
C=CCCC(=O)Nc1nc(C)c(-c2csc(Nc3cccc(OC)c3)n2)s1 | 14.3 | 6.8 | -4.7 | 0.5 | 11.0
O=Cc1[nH]c2ccccc2c1N(C(=O)CCl)c1ccc([N+](=O)[O-])cc1 | -5.1 | 2.5 | 10.6 | 73.3* | 1.8
COC1=C(Nc2ccccc2)C(=O)c2ccccc2C1=O | 5.6 | 15.8 | -12.1 | 48.6* | 4.4
